Measurements published in the supplement of paper PMC8728848.
This is one part of a sample in which the strongest signals are shown more often than they occur.

How the values were obtained:
Test in all cases: glycan array binding signal (z-score within array); higher = stronger binding
Details in all cases: glycan notation: IUPAC condensed, linker removed
Gal6P(b1-4)GlcNAc = molecular target: Gal6P(b1-4)GlcNAc
Summary of the method: (§1)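 From the Consortium for Functional Glycomics database, 3228 arrays were curated, keeping only those whose protein sequence was available. Binding is given as a within-array Z-score averaged across arrays sharing a protein sequence and across linkers. Negative Z-scores can be read as non-binding.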

GalNAc(a1-3)Gal = molecular target: GalNAc(a1-3)Gal
Summary of the method: as §1

GalNAc(b1-3)Gal = molecular target: GalNAc(b1-3)Gal
Summary of the method: as §1

[1] = molecular target: GalNAc(b1-3)Gal(a1-4)Gal(b1-4)GlcNAc(b1-3)Gal(b1-4)Glc
Summary of the method: as §1

[2] = molecular target: GalNAc(b1-4)GlcNAc(b1-2)Man
Summary of the method: as §1

Glc(b1-4)Glc = molecular target: Glc(b1-4)Glc
Summary of the method: as §1

[3] = molecular target: GlcNAc(b1-2)Gal(b1-3)GalNAc
Summary of the method: as §1

[4] = molecular target: GlcNAc(b1-2)[GlcNAc(b1-4)]Man(a1-3)[GlcNAc(b1-4)][GlcNAc(b1-2)[GlcNAc(b1-6)]Man(a1-6)]Man(b1-4)GlcNAc(b1-4)GlcNAc
Summary of the method: as §1

GlcNAc(b1-3)Gal(b1-4)Glc = molecular target: GlcNAc(b1-3)Gal(b1-4)Glc
Summary of the method: as §1

[5] = molecular target: GlcNAc(b1-3)Gal(b1-4)GlcNAc(b1-2)Man(a1-3)[GlcNAc(b1-3)Gal(b1-4)GlcNAc(b1-2)Man(a1-6)]Man(b1-4)GlcNAc(b1-4)GlcNAc
Summary of the method: as §1

[6] = molecular target: GlcNAc(b1-3)Gal(b1-4)GlcNAc(b1-3)Gal(b1-4)GlcNAc(b1-2)[GlcNAc(b1-3)Gal(b1-4)GlcNAc(b1-3)Gal(b1-4)GlcNAc(b1-6)]Man(a1-6)[GlcNAc(b1-3)Gal(b1-4)GlcNAc(b1-3)Gal(b1-4)GlcNAc(b1-2)Man(a1-3)]Man(b1-4)GlcNAc(b1-4)[Fuc(a1-6)]GlcNAc
Summary of the method: as §1

[7] = molecular target: GlcNAc(b1-3)Gal(b1-4)GlcNAc(b1-3)Gal(b1-4)GlcNAc(b1-3)Gal(b1-4)GlcNAc(b1-3)Gal(b1-4)GlcNAc(b1-2)Man(a1-3)[GlcNAc(b1-3)Gal(b1-4)GlcNAc(b1-3)Gal(b1-4)GlcNAc(b1-3)Gal(b1-4)GlcNAc(b1-3)Gal(b1-4)GlcNAc(b1-2)Man(a1-6)]Man(b1-4)GlcNAc(b1-4)GlcNAc
Summary of the method: as §1

[8] = molecular target: GlcNAc(b1-3)Gal(b1-4)GlcNAc(b1-3)Gal(b1-4)GlcNAc(b1-3)GalNAc
Summary of the method: as §1

[9] = molecular target: Neu5Ac(a2-3)Gal(b1-3)GalNAc(b1-3)Gal(a1-4)Gal(b1-4)Glc
Summary of the method: as §1

[10] = molecular target: Neu5Ac(a2-3)Gal(b1-3)GlcNAc(b1-2)[Neu5Ac(a2-3)Gal(b1-3)GlcNAc(b1-4)]Man(a1-6)[Neu5Ac(a2-3)Gal(b1-3)GlcNAc(b1-2)Man(a1-3)]Man(b1-4)GlcNAc(b1-4)GlcNAc
Summary of the method: as §1

[11] = molecular target: Neu5Ac(a2-3)Gal(b1-4)GlcNAc(b1-2)Man(a1-3)[Neu5Ac(a2-3)Gal(b1-4)GlcNAc(b1-2)Man(a1-6)]Man(b1-4)GlcNAc(b1-4)[Fuc(a1-6)]GlcNAc
Summary of the method: as §1

[12] = molecular target: Neu5Ac(a2-3)Gal(b1-4)[Fuc(a1-3)]GlcNAc(b1-2)Man
Summary of the method: as §1

[13] = molecular target: Neu5Ac(a2-3)Gal(b1-4)[Fuc(a1-3)]GlcNAc(b1-6)[Neu5Ac(a2-3)Gal(b1-3)]GalNAc
Summary of the method: as §1

[14] = molecular target: Neu5Ac(a2-3)Gal(b1-4)[Fuc(a1-3)]GlcNAc6S
Summary of the method: as §1

[15] = molecular target: Neu5Ac(a2-6)Gal(b1-4)GlcNAc
Summary of the method: as §1

[16] = molecular target: Neu5Ac(a2-6)Gal(b1-4)GlcNAc(b1-2)Man(a1-3)[Gal(b1-4)GlcNAc(b1-2)Man(a1-6)]Man(b1-4)GlcNAc(b1-4)GlcNAc
Summary of the method: as §1

[17] = molecular target: Neu5Ac(a2-6)Gal(b1-4)GlcNAc(b1-2)Man(a1-3)[Neu5Ac(a2-6)Gal(b1-4)GlcNAc(b1-2)Man(a1-6)]Man(b1-4)GlcNAc(b1-4)[Fuc(a1-6)]GlcNAc
Summary of the method: as §1

[18] = molecular target: Neu5Ac(a2-6)Gal(b1-4)GlcNAc(b1-3)Gal(b1-4)GlcNAc(b1-3)Gal(b1-4)GlcNAc(b1-2)Man(a1-3)[Neu5Ac(a2-6)Gal(b1-4)GlcNAc(b1-3)Gal(b1-4)GlcNAc(b1-3)Gal(b1-4)GlcNAc(b1-2)Man(a1-6)]GalNAc
Summary of the method: as §1

[19] = molecular target: Neu5Ac(a2-6)Gal(b1-4)GlcNAc(b1-3)[Neu5Ac(a2-6)Gal(b1-4)GlcNAc(b1-6)]GalNAc
Summary of the method: as §1

[20] = molecular target: Neu5Ac(a2-8)Neu5Ac(a2-3)Gal(b1-3)GalNAc(b1-4)[Neu5Ac(a2-8)Neu5Ac(a2-3)]Gal(b1-4)Glc
Summary of the method: as §1

[21] = molecular target: Neu5Ac(a2-8)Neu5Ac(a2-3)[Gal(b1-3)GalNAc(b1-4)]Gal(b1-4)Glc
Summary of the method: as §1

[22] = molecular target: Neu5Ac(b2-6)Gal(b1-4)GlcNAc
Summary of the method: as §1

[23] = molecular target: Neu5Gc(a2-8)Neu5Gc(a2-3)Gal(b1-4)GlcNAc(b1-3)Gal(b1-4)GlcNAc
Summary of the method: as §1

B1: Agalectin (Anopheles gambiae) (protein)
chain: MSNRPFTAKFPRYPENGDEVFIRGKLKDDAKSFSVNFCLPRPAQVAEHQTPPYIALHFKTIYDERDDTSRVVLNWKNLQWQQEEVLDNYWHVDRSQTFRVVFRLHEDCIKVFVNSVDHPPDYQFPVQLPLDQIESIELWDDVEHVEEISFRYDNGNSY
- glycan array binding signal (z-score) (Gal6P(b1-4)GlcNAc): -0.335
- glycan array binding signal (z-score) (GalNAc(a1-3)Gal): -0.221
- glycan array binding signal (z-score) (GalNAc(b1-3)Gal): -0.678
- glycan array binding signal (z-score) [1]: 0.038
- glycan array binding signal (z-score) [2]: 0.499
- glycan array binding signal (z-score) (Glc(b1-4)Glc): -0.613
- glycan array binding signal (z-score) [3]: -1.34
- glycan array binding signal (z-score) [4]: -0.389
- glycan array binding signal (z-score) (GlcNAc(b1-3)Gal(b1-4)Glc): -0.291
- glycan array binding signal (z-score) [5]: -0.912
- glycan array binding signal (z-score) [6]: 3.5
- glycan array binding signal (z-score) [7]: 3.07
- glycan array binding signal (z-score) [8]: -0.362
- glycan array binding signal (z-score) [9]: 0.518
- glycan array binding signal (z-score) [10]: 0.945
- glycan array binding signal (z-score) [11]: -0.933
- glycan array binding signal (z-score) [12]: 0.193
- glycan array binding signal (z-score) [13]: 3.95
- glycan array binding signal (z-score) [14]: 3.86
- glycan array binding signal (z-score) [15]: 0.241
- glycan array binding signal (z-score) [16]: -0.321
- glycan array binding signal (z-score) [17]: 5.84
- glycan array binding signal (z-score) [18]: 2.96
- glycan array binding signal (z-score) [19]: -0.501
- glycan array binding signal (z-score) [20]: 0.647
- glycan array binding signal (z-score) [21]: -0.464
- glycan array binding signal (z-score) [22]: -0.879
- glycan array binding signal (z-score) [23]: 0.981
